The results in this text go back to ChEMBL document CHEMBL3988442, “University of Dundee, Small-Polar-MMV Screening Library” (2021).

The campaign covered roughly 48,000 compounds. About 13,000 (27%) showed an effect of 50% or more. The list shows a part of the results.

The assay concerns Wolbachia pipientis. Description: Anti-Wolbachia Cell-Based Screen. Conditions: 5 µM. Also noted: scale not given: in the data most compounds retested in dose-response had high values. It counts as functional.
In the case of `COC(=O)CNC(=O)C1(NC(=O)c2ccc3[nH]ncc3c2)CCCC1`, the “Percent Effect” value is given as 5.444%.
Next, `CC1CCN(S(=O)(=O)N2C[C@H](c3ccccc3)[C@@H](N)C2)CC1`: -3.535%; `N#Cc1ccc(C(=O)N2CCn3c(Cn4cccn4)cnc3C2)cc1.O=C(O)C(F)(F)F`: -19.27%; `CCC[C@@H]1CN(Cc2ccc3c(c2)OCCO3)C[C@H]1C(=O)O`: -6.164%.
Next, `CC(C)(C)n1nc(C2CC2)cc1C(=O)NC1CCN(CC(N)=O)CC1`: 124.1%; `CC[C@@H](CO)NC(=O)c1cc(COc2ccc(OC)cc2Cl)[nH]n1`: -9.741%; `O=C(CN(Cc1ccccc1)CC1CCOCC1)NC(=O)NC1CC1`: 17.45%.
Under `Cc1nc(CN2CCCC(NCCOc3ccccc3)C2)no1` (stereo not given) stands -9.342%.
For `N#Cc1ncn(CCC(=O)Nc2ccc(Cl)cc2F)n1`, the “Percent Effect” value is 11.11%.
Next, `Cn1cc(-c2ncnc3c2CCN(C(=O)N2CCOCC2)CC3)cn1`: -0.924%; `CCCOCCN1CCc2[nH]c(-c3ccc(OC)cc3)nc2C1`: 0.5641%.
Next, `CC(C)(C)c1cc(NC(=O)CN(Cc2cccs2)Cc2cccs2)on1`: 32.93%; `Cc1cc(NC(=O)Nc2ccc3c(ccn3CCN(C)C)c2)n(C)n1`: 0.0592%.
Next, `O=C(Nc1ccccc1)C1CCCN(c2cc(-n3cncn3)ncn2)C1` (stereo not given): -3.274%; `CN(C)C(C(=O)NCC1(C)COC1)c1cccc(F)c1` (stereo not given): 3.319%; `O=C1C[C@H]2CC[C@@H](CN1)N2C(=O)CCCc1ccc(Cl)cc1`: 109.6%.
Consider `CCOc1cccc(CN(Cc2cnn(C)c2)CC(C)C)c1O`, for which the “Percent Effect” value is 5.177%.
As for `O=C(O)C(F)(F)F.O=S(=O)(c1ccccc1)N1C[C@@H]2COC[C@]2(CN2CCOCC2)C1`, the “Percent Effect” value is reported as 14.04%.
Next, `CC(C)(CCS(C)(=O)=O)CNc1ccc2ccc(F)cc2n1`: 0.04358%; `CC(C)CCn1cc(C(=O)NC2CCS(=O)(=O)C2)c2ccccc2c1=O` (stereo not given): 143.5%; `Fc1cnc(N2C[C@@H]3C[C@@H](c4nc(C5CC5)cs4)O[C@@H]3C2)nc1.O=C(O)C(F)(F)F`: 94.12%.
With `COCC(=O)N1CCN(C)C(=O)C(Cc2ccccc2-c2cccs2)C1` (stereo not given), the “Percent Effect” value came out at 162.7%.
Next, `CCn1c(C)nnc1CN(C)C1CCN(CCn2cccn2)C1` (stereo not given): 0.3298%; `CC(=O)N1CCCC1C(=O)NCCOc1ccc(C(C)C)cc1` (stereo not given): 97.98%; `CC(COc1ccccc1)NCc1nc(-c2cccnc2)no1` (stereo not given): -6.485%.
`Cc1noc([C@@H]2C[C@H](NC(=O)C3CCCCC3)CN2C)n1`: the “Percent Effect” value is -5.582%.
Under `CNC(=O)[C@@H]1C[C@H](N)CN1S(=O)(=O)c1cc(C)c(Cl)cc1C` stands 4.211%; under `O=C(CS(=O)(=O)Cc1cc(Cl)c2c(c1)OCO2)N1CCCCCC1`, 135.5%; under `CN(C)CCN(C)C[C@@H]1CN(Cc2cccc(O)c2)C[C@@H]1CO`, -1.662%.
Take `Cc1nc(CNC(C)c2cccc(S(=O)(=O)N(C)C)c2)no1` (stereo not given): the “Percent Effect” value is given as -7.216%.
For `Nc1nnc(CCCNc2ncnc3c2CCN(C(=O)C2CC2)C3)s1`, the “Percent Effect” value was 2.255%.
Under `COCc1noc(C2(c3ccc(Cl)cc3)CCOCC2)n1` stands 0.3658%; under `COc1cccc(C(=O)NCC(O)c2cccs2)c1` (stereo not given), -0.6339%; under `COc1cc(CN2CCC3(CC2)[C@H](O)C[C@@H]3OCCO)ccc1F`, 8.427%.
Next, `CN(C)c1nccc(NCc2cc(-c3cccs3)n[nH]2)n1`: 108.4%; `Cc1noc(C)c1C(C)NC(=O)N1CCCN(C(=O)c2ccsc2)CC1` (stereo not given): 6.672%.
As to `CCc1nc(CN2CCCN(c3nccs3)CC2)no1`, the “Percent Effect” value is 1.816%.
Under `Cc1ccnc(NC(=O)CCNC(=O)c2ccccc2Cl)c1` stands 8.062%.
Under `O=C(O)C(F)(F)F.O=C1CCCC2(CCN(C(=O)c3ccccn3)CC2)N1` stands 4.079%; under `Cc1ccccc1C(C)NC(=O)CN1CCN(Cc2ccc(Cl)s2)CC1` (stereo not given), -0.8834%; under `CN1CCN(C(=O)CCc2ccccc2)Cc2cccnc21.O=C(O)C(F)(F)F`, -4.699%.
Under `CS(=O)(=O)CCC(=O)N1C[C@@H]2CC[C@H](C1)N(Cc1ccccc1)C2=O` stands 8.046%; under `Cn1nc(CNC(=O)C2CCN(S(C)(=O)=O)CC2)cc1C1CC1`, 134.6%.
As to `Cl.Cn1cncc1CN1CCc2nc3sccc3c(=O)n2CC1`, the “Percent Effect” value is reported as 103.5%.
Next, `OCCn1nnnc1Cc1ccc(Br)cc1`: -3.897%; `Cc1c(C(=O)NC2(C#N)CCSC2)nnn1-c1ccccc1Cl` (stereo not given): 1.619%; `Cc1nc2c(c(=O)[nH]1)CN(Cc1ccc3c(c1)CCCN3C)CC2`: 56.56%.
In the case of `O=C(NCc1cccnc1)Nc1ccn(CC(F)F)n1`, the “Percent Effect” value is -3.627%.
With `Cn1ccc(C(=O)Nc2nc(-c3ccc(Cl)cc3)n[nH]2)cc1=O`, the “Percent Effect” value turned out to be 5.787%.
Next, `CC(C)CN1C(=O)CO[C@@H]2CN(C(=O)[C@H]3CCCO3)C[C@H]21`: -3.768%; `OC(CN1CC(n2cccn2)C1)c1ccc2c(c1)OCCO2` (stereo not given): -60.78%.
Under `CC(C)C[C@H](NC(=O)c1cc(-c2cccn2C)n[nH]1)C(N)=O` stands 6.399%.
Under `CC(=O)N1CCC2(CC1)CNc1c(F)cccc12.Cl` stands 98.89%.
Consider `Cc1cccc(CN2C[C@@H](F)[C@@H](OCc3nc4ccccc4[nH]3)C2)n1`, for which the “Percent Effect” value is on record as -1.113%.
With `CS(=O)(=O)N1CCN(C(=O)c2[nH]c3ccc(Cl)cc3c2Cl)CC1`, the “Percent Effect” value is -22.4%.
Next, `Cc1nccc(CNC(=O)NCCOc2ccc(F)c(F)c2)n1`: -14.18%.
Regarding `COc1c(CNCc2ccc(C(=O)N(C)C(C)C)cc2)c(C)nn1C`, the “Percent Effect” value was determined as 196.4%.
Under `CN(C)Cc1cc(=O)n2c(n1)CN(CC1CCOCC1)CCC2` stands -13.06%; under `CCn1c(N)nc2cc(C(=O)N3CCN(c4ccncc4)CC3)cnc21`, -2.234%; under `Cc1cc(NC(=O)Cc2ccccc2O)cnc1N1CCCCC1`, 13.35%.
Next, `CNC(=O)Cc1ccccc1NC(=O)C1CCN(C2CCCCC2)C1` (stereo not given): -1.289%; `CCCc1noc(CNc2ccc(C(=O)N3CCCC3)cc2C)n1`: 101%.
Turning to `Cc1nc[nH]c1-c1nnc(SCC(=O)O)n1-c1ccccc1C(F)(F)F`, the “Percent Effect” value was -17.22%.
Next, `CCS(=O)(=O)N1CCc2c(cccc2NCc2nc(C)c(C)o2)C1`: 13.37%; `CCN1CCc2c(sc3c2C(=O)NC(/C=C\c2ccccc2)N3)C1` (stereo not given): 141.7%; `CCn1cnnc1CNC(=O)N1CCC(C(=O)NC)CC1`: -5.598%.
Next, `COc1cc(-c2nccn2C(C)CCn2cccn2)cc2c1OCO2` (stereo not given): -13.68%.
Next, `CC(=O)c1cnc(NCCN2CCCC2)nc1C`: 107.9%.
For the molecule `O=C(c1cccnc1)N1CCCC1C1CCN(Cc2ccccc2)CC1` (stereo not given), the “Percent Effect” value is reported as -39.09%.
Under `COc1ccc([C@@H]2C[C@H](NC(C)=O)C[C@H](Cc3ccccc3)O2)cn1` stands -17%.
Under `O=C(Cc1ccc2c(c1)OCO2)N1CCCN(c2ccccc2)CC1` stands 5.064%; under `CC(CNC(=O)c1cnccn1)Oc1cccc(Br)c1` (stereo not given), -3.895%.
For the molecule `CC(C)(NS(C)(=O)=O)c1nc(-c2ccc(F)c(F)c2)no1`, the “Percent Effect” value was found to be 108%.
Regarding `CN(C)C(=O)c1cc(S(=O)(=O)N2CCCC2Cn2ccnc2)cn1C` (stereo not given), the “Percent Effect” value is recorded as 11.52%.
Under `CC(=O)N1[C@H](Cn2cncn2)C[C@@H]2CN(S(C)(=O)=O)CC[C@@H]21` stands -6.775%.
Next, `O=C(NCCN1CCCCCC1=O)c1ccn(-c2ccc(F)cc2)n1`: 0.8221%.
Next, `O=C(CCn1ccc2ccccc21)N1CCN(Cc2cccnc2)CC1`: -2.767%; `c1cnn(CC2CCCN2Cc2noc(C3CC3)n2)c1` (stereo not given): 88.48%.
Regarding `CN(C)c1ncccc1NC(=O)COC1CCCC1`, the “Percent Effect” value is listed as 0.222%.
Turning to `Cc1c(Cn2cc(Cl)c(N)n2)cnn1C`, the “Percent Effect” value is on record as -4.897%.
Next, `COc1ccc(Oc2cc(CN)ccn2)cc1`: 98.96%.
As to `NC(=O)C1CCN(C(=O)Cc2ccc(Cl)c(Cl)c2)CC1`, the “Percent Effect” value is recorded as -1.39%.
In the case of `CCS(=O)(=O)N1CCC2(CCN(Cc3nccs3)CC2)CC1.O=C(O)C(F)(F)F`, the “Percent Effect” value was 12.02%.
In the case of `CC[C@@H]1N(Cc2ccc(F)cc2)CCC[C@]12CCC(=O)N2C.O=C(O)C(F)(F)F`, the “Percent Effect” value came to 88.6%.
On to `Cc1cccc(CC(=O)NC2CCN(C(=O)NC(C)(C)C)CC2)c1`, for which the “Percent Effect” value amounted to 5.736%.
Next, `Cc1nc(C(=O)N(Cc2c(C)nn(C)c2C)C(C)C)cs1`: 0.2586%.
With `CC(C)(C)c1c[nH]c([C@@H]2COCCN2C2CCNCC2)n1`, the “Percent Effect” value is on record as -5.137%.
Next, `Cc1ccc(NC2CCN(C(=O)CCCc3cccs3)CC2)nn1`: 117.7%; `CNc1cccc(C2CCCN(C(=O)c3cccnc3)C2)n1` (stereo not given): 119.9%.
Turning to `COc1cccc(N2CC3(CCN(Cc4nccn4C)C3)CC2=O)c1.O=C(O)C(F)(F)F` (stereo not given), the “Percent Effect” value is given as 13.06%.
Under `CC(C)Cc1ccc(S(=O)(=O)Nc2ccc(=O)n(C)c2)cc1` stands -23.57%; under `Cl.Cl.O=C(NCc1cncc2c1CCN(CC1CCOC1)C2)c1ccco1` (stereo not given), 105%.
Under `COCCC(=O)N1CCc2cc(Cl)cc(Cl)c2C1` stands -13.08%; under `Cc1cccc(C(=O)N2C[C@@H](OCc3cccnc3)[C@H]3OCCC[C@@H]32)n1.O=C(O)C(F)(F)F.O=C(O)C(F)(F)F`, 19.74%; under `CSCCC(O)C(=O)N1CCCN(Cc2cccnc2)CC1` (stereo not given), -2.174%.
Under `O=C(NCC1CC1)Nc1cnc2ccc(F)cc2c1O` stands 100.3%; under `COc1ccccc1NCC(=O)NCc1cc[nH]n1`, 15.35%.
On to `CC(=O)NCCNc1cc(C)nc2cc(C)nn12`, for which the “Percent Effect” value is on record as -17.81%.
Next, `Cc1nn(C)c(N(C)C)c1CNCCC(=O)NC1CCCCC1`: 122.8%; `CC(=O)NCc1nc(Cc2cccc(Cl)c2)nn1C1CCN(C)CC1`: 14.05%.
Under `COC(=O)c1ccc(N2CCN(C(=O)c3ccc(=O)n(C)c3)CC2)cc1` stands -4.416%; under `CN1CCN(CCn2cnc3c(F)cccc3c2=O)CC1`, 0.6334%.
Next, `Cc1ccc(C)c(CS(=O)(=O)CC(=O)Nc2ccc(F)cc2F)c1`: -7.067%; `Cc1ccc(CN2CCC3(C2)C(=O)N(CC(N)=O)c2ccccc23)s1` (stereo not given): -16.39%.
Regarding `Cn1cnc2c1C(COCC1CC1)CN(C(=O)Cc1ccsc1)C2.O=C(O)C(F)(F)F` (stereo not given), the “Percent Effect” value is 12.67%.
